Screens (PubChem)
PI5P4K alpha inh – PI5P4K alpha (human) kinase inhibition; hit rate 1.2% among 330,000; AID 652105; max response, %; PI5P4Kalpha enzyme, ADP-Glo luminescence, 60 min; stronger effect = lower value; active means max response of -50% or lower; inconclusive means between -30% and -50%; inactive means -30% or higher; further: value at the top dose of about 77 µM; on the % scale 0 is the no-effect control and ±100 the full control effect
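qHTS, 1536-well: enzyme/substrate mix, compound by pin tool, 5 microM ATP final; RT 60 min; ADP-Glo reagents 1 (45 min) then 2 (30 min); luminescence.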
HP1b chromo inh – HP1-beta chromodomain-methylated histone interaction inhibition; AlphaScreen HP1-beta / biotin-H3K9me3 peptide binding; Potency, µM (titrated, usually from 114 µM), for inactives: at the top dose activity change, negative = inhibition, hits mostly inhibitors; hit rate 0.56% among 390,000; further: potency means the concentration at half of the fitted maximal effect; nearly all actives have a fitted effect of over 70% in size
Target sequence (P83916 whole entry, looked up): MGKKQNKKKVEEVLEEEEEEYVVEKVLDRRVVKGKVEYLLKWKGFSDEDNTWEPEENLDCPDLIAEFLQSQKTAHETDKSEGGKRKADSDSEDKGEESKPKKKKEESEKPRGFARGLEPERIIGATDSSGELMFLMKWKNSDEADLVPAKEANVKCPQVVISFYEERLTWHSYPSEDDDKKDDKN
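Compound inhibition of the preformed complex between 50 nM HP1-beta and 50 nM biotinylated H3K9me3 peptide was read by AlphaScreen. Buffer was PBS pH 7.4 with 0.01% Tween-20. Incubations ran 30 min at room temperature, with 10 ug/mL donor/acceptor beads.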
JMJD2A Tudor – inhibitors of human JMJD2A Tudor domain. hit rate 4.4% among 390,000. Potency, µM (top dose mostly 114 µM), for the others: top-dose activity change, negative = inhibition, usual class: inhibitors. AlphaScreen JMJD2A-Tudor / H3K4me3 peptide binding; further: potency means the concentration at half of the fitted maximal effect; on the % scale 0 is the no-effect control and ±100 the full control effect; nearly all actives have a fitted effect of over 50% in size
G9a inh – inhibitors of human histone lysine methyltransferase G9a. Q96KQ7. G9a H3K9 monomethylation, AlphaScreen, 2 h. Potency, µM (doses to about 102 µM), for inactives: at the top dose activity, negative = inhibition, most hits filed as inhibitors. hit rate 8.8% among 350,000; further: potency means the concentration at half of the fitted maximal effect; on the % scale 0 is the no-effect control and ±100 the full control effect; nearly all actives have a fitted effect of over 75% in size
Target sequence (Q96KQ7 913-1193 limits assumed): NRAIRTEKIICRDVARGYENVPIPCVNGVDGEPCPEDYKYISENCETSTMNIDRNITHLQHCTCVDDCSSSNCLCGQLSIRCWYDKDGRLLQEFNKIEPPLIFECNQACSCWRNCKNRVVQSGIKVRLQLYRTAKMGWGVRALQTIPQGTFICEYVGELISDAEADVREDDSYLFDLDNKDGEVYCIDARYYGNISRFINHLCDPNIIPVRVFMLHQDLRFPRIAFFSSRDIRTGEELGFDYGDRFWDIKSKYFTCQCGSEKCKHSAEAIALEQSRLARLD
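Using a bead-based AlphaScreen, monomethylated H3K9 product from 2 h room-temperature reactions (G9a 20 nM, peptide 500 nM, SAM 20 uM) was detected with 0.5 ug/mL rabbit anti-H3K9me1 antibody.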
PLK1 PBD block – blocks phosphopeptide binding to human PLK1 polo-box domain. P53350. Plk1 PBD binding of FITC phosphopeptide, fluorescence polarization. Potency, µM, for the others: max response, negative = inhibition, most hits filed as inhibitors. hit rate 2.8% among 360,000; further: potency means the concentration at half of the fitted maximal effect; series mostly up to about 57 µM; on the % scale 0 is the no-effect control and ±100 the full control effect; nearly all actives have a fitted effect of over 65% in size
BAZ2B block – inhibitors of human BAZ2B bromodomain. AlphaScreen BAZ2B-H3K14Ac peptide displacement. hit rate 4.4% among 360,000. Potency, µM (top dose mostly 114 µM), for inactives: at the highest dose activity change, negative = inhibition, usual class: inhibitors. Q9UIF8; further: potency means the concentration at half of the fitted maximal effect; on the % scale 0 is the no-effect control and ±100 the full control effect; nearly all actives have a fitted effect of over 60% in size
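AlphaScreen displacement of biotin-H3(5-23)K14Ac peptide (50 nM final) from BAZ2B (50 nM final) in PBS pH 7.4, 0.01% Tween-20; complex preformed 30 min RT, then compounds (top 110 uM) 30 min RT, beads 20 min dark.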
* hit, by the source's call; ? = inconclusive; . = not tested or not shown; [ ] = another dose, or the depositor's remark. Most compounds without a hit are left out; they make up all but 12% or so of the library. Unless noted, the call rests on the fitted dose curve; in most records, active means well fitted curve in the direction sought with a large enough effect; inconclusive means small, poorly fitted or top-dose-only effect, or another doubt; inactive means no such curve, though single readings can be large; an effect the other way counts as inactive or inconclusive.

SMILES | PI5P4K alpha inh | HP1b chromo inh | JMJD2A Tudor | G9a inh | PLK1 PBD block | BAZ2B block
COc1ccc(C(=O)Nc2cccc3c2CCCC3)cc1OC | 1 | 6% | -11% | . | 3% | 8%
O=C(O)c1ccc2c(c1)S(=O)(=O)c1cc(Cl)ccc1C2=O | -52* | 38% | -21% | -11%[2.33 µM] | -7% | -11%
C/C(=N\NC(=S)NC(C)C)c1ccc2c(c1)OCCO2 | 2 | 50µM* | ? | ? | -27% | ?
COc1ccc(C2C(C(=O)Nc3ccccc3)=C(C)Nc3nc(-c4ccccc4Cl)nn32)cc1OC (stereo not given) | . | 16% | -15% | ? | . | -3%
CC(=O)Nc1ccc(S(=O)(=O)Nc2nc3ccccc3nc2Nc2ccc3ccccc3c2)cc1 | 14 | 34% | -10% | ? | 24µM* | -5%
CCCOc1ccc(N2C(=O)CC(NCCNc3ccc(S(=O)(=O)CC)cc3)C2=O)cc1 (stereo not given) | -6 | 36% | 2% | ? | -3% | -8%
COc1ccc(NC(=O)c2cc(=O)[nH]c(=O)[nH]2)cc1S(=O)(=O)Nc1ccccc1Cl | -24 | 27% | -8% | 8% | -1% | -12%
CCc1cccc(NC(=O)Cn2c(-c3ccc(F)cc3)cc(C(C)=O)c2C)c1 | . | 12% | -3% | 9%[59 µM] | . | 5%
Cc1ccc(Cl)cc1NC(=O)C(C)n1nnc2sc3c(c2c1=O)CCCC3 (stereo not given) | . | 38% | -15% | -29%[59 µM] | . | -3%
O=C1NN(c2ccccc2)C(=O)/C1=C/c1ccc(-c2ccc(Cl)c(C(=O)O)c2)o1 | -16 | ? | 56µM* | 18µM* | ? | 50µM*
Cc1c(C#N)c(O)n(C)c(=O)c1N=Nc1ccc(S(N)(=O)=O)cc1 | -15 | 9% | -27% | -11%[59 µM] | -4% | -38%
COc1ccc(/C=c2\s/c(=C\C(=O)C(C)(C)C)[nH]c2=O)cc1O | -72* | 20% | -27% | . | -4% | ?
CC(Sc1ncn[nH]1)C(=O)NCc1ccccc1 (stereo not given) | 2 | 22% | -12% | 39% | -13% | 0%
COc1ccc(OC)c(/C=C2\N=C(c3ccccc3)OC2=O)c1 | -5 | 37% | 3% | 11%[0.501 µM] | 12µM* | 2%
COc1ccc(NC(=S)NCCN2CCC(C)CC2)cc1Cl | 5 | -17% | -27% | 11µM* | 11µM* | -6%
CCC(=O)c1ccc(OCC(=O)Nc2nc(C)cs2)cc1 | 7 | 25% | -14% | . | 1% | .
Cc1ccccc1CC1SC(N)=NC1=O (stereo not given) | -5 | 21% | -13% | 32µM* | -18% | -20%
COc1cc(C(=O)OCC(=O)NCc2ccco2)cc(OC)c1OC | -19 | -5% | ? | -26% | -9% | ?
COCCNC(=S)Nc1ccc2nc(N3CCOCC3)cc(C)c2c1 | 0 | 68% | -7% | -1% | -23% | -1%
Cc1onc(-c2ccccc2)c1C(=O)Nc1ccc(S(=O)(=O)N2CCOCC2)cc1 | 2 | -2% | -9% | 50µM* | -19% | 5%
CC(=O)Nc1ccc(NC(=O)Cc2ccc(S(=O)(=O)N3CCCCC3)cc2)cc1 | 1 | 41% | -13% | 40µM* | -3% | -34%
C[C@H](CCC(=O)NCC(=O)O)C1CC[C@H]2[C@H]3C(C[C@H](O)[C@]12C)[C@@]1(C)CC[C@@H](O)C[C@H]1C[C@H]3O (stereo not given in full) | . | . | . | 38%[59 µM] | . | .
COc1cc(OC)cc(C(=O)Nc2ccc(NC(=O)c3ccco3)c(C)c2)c1 | ? | 0% | -18% | 50µM* | -18% | -26%
Cc1ccc(CN2CCc3nc(N4CCN(c5ccccc5F)CC4)ncc3C2)cc1C | . | 38% | -21% | 2%[59 µM] | . | -18%
Cc1ccc(C)c(N2CCN(c3nc4ccccc4c(=O)n3-c3ccc(Cl)cc3)CC2)c1 | . | 11% | -18% | -30%[59 µM] | . | .
COc1ccc(C2c3cccn3CCN2S(=O)(=O)c2ccc([N+](=O)[O-])cc2)cc1 (stereo not given) | . | -4% | -35% | 13µM* | . | ?
N#Cc1cccc(NC(=O)N2CCC3(CC2)CCN(C(=O)c2csnn2)CC3)c1 | . | . | . | -6%[12.7 µM] | . | .
C/C(=N\NC(=O)C1CC1)c1cccs1 | 1 | 29% | 3% | 6% | -12% | -4%
